The values below come from PubChem BioAssay (NCATS).

Each structure is given as a SMILES string. Results filed as inconclusive are left out. Unmarked numbers belong to inactive results. Calls of active or inactive are those of the source. The call rests on the fitted dose curve; in most records, active means well fitted curve in the direction sought with a large enough effect; inconclusive means small, poorly fitted or top-dose-only effect, or another doubt; inactive means no such curve, though single readings can be large; an effect the other way counts as inactive or inconclusive.

The nature of experiment [1]: UWB1.289 Cancer Cell Toxicity qHTS against the NCATS CANVASS Library (AID 1347347). Further: nearly all actives have a fitted effect of over 60% in size. Further: potency means the concentration at half of the fitted maximal effect. The gist of the method: (§1)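 Viability was assessed by adding CellTiter-Glo reagent to treated cultures and reading luminescence after 15min at room temperature. Treatment lasted 72 h at 37 degrees C/5% CO2, using an 11-point series on 1000 cells/well.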
(In general: qHTS replaces the single test concentration by a dilution series.)

The nature of experiment [2]: HEK-293 Cancer Cell Toxicity qHTS against the NCATS CANVASS Library (AID 1347355). Further: nearly all actives have a fitted effect of over 65% in size. Further: potency means the concentration at half of the fitted maximal effect. On outcome: series mostly up to about 46 µM. In a few lines:
(§2)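 Cells at 1000/well were given compound 4 h after plating in an 11-point series. Viability was read by CellTiter-Glo luminescence after 72 h at 37 degrees C.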

Experiment [3] deals with NAD(P)H diaphorase (Clostridium kluyveri). In words: Diaphorse counterscreen qHTS: Assay Interference Panel against the NCATS CANVASS Library (AID 1347362). In a few lines: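 Clostridium kluyveri diaphorase in PBS with 0.01% Tween-20 was preincubated 15 min at room temperature in the dark with compounds (11-point series). Resorufin fluorescence (ex 525/20, em 598/25) was read 5 min after adding resazurin/NADH.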
For orientation: The purpose of a counterscreen is to sort out artefacts and off-target activity.

A short description of experiment [4]: KB-8-5-11 Cancer Cell Toxicity qHTS against the NCATS CANVASS Library (AID 1347364). Further: nearly all actives have a fitted effect of over 75% in size. Further: potency means the concentration at half of the fitted maximal effect. In a few lines:
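KB-8-5-11 cells, 500/well in DMEM + 10% FBS, given compounds in an 11-point series. Incubated 72 h at 37 °C. Viability by CellTiter-Glo luminescence. Confirmation also run with 1 uM tariquidar.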

The nature of experiment [5]: qHTS for ATAD5 Antagonist screened against the NCATS CANVASS Library (AID 1347370). Further: nearly all actives have a fitted effect of over 65% in size. Further: potency means the concentration at half of the fitted maximal effect. In a few lines:
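HEK293T cells with stably integrated ATAD5-luciferase reporter, 2000/well, 5 h attachment; compounds plus 10 µM 5-fluorouridine, 16 h at 37 °C. Luciferase luminescence read, with CellTiter-Fluor viability read first.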

Experiment [6] has as its target Nuclear receptor subfamily 1 group I member 3 (Homo sapiens) (UniProt Q14994). In words: qHTS for Constitutive Androstane Receptor (CAR) Antagonist screened against the NCATS CANVASS Library (AID 1347372). Further: potency means the concentration at half of the fitted maximal effect. The gist of the method: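 HepG2 cells stably carrying hCAR and a CYP2B6-2.2kb luciferase reporter were exposed to compounds plus 50 nM CITCO for 24hr at 37C. CAR activity was read by ONE-Glo luminescence, with viability measured first by CellTiter-Fluor.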

Experiment [7] has the same target. Kind of experiment: qHTS for Constitutive Androstane Receptor (CAR) Agonist screened against the NCATS CANVASS Library (AID 1347373).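 Further: every well also contained 1.5 µM PK11195 alongside the test compound.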 In a few lines: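 HepG2 cells stably carrying hCAR and a CYP2B6-2.2kb luciferase reporter, treated 24hr at 37C with compounds plus 1.5uM PK11195; activation by ONE-Glo luminescence, viability by CellTiter-Fluor.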
Experiment [8] is described as follows: qHTS for Hypoxia signaling pathway (HIF-1) agonists against the NCATS CANVASS Library (AID 1347375). The gist of the method:
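HRE-bla ME-180 cells (0.5% dialyzed FBS) were pre-incubated 5 hrs at 37C, then exposed to compounds in an 11-point series for 17 hrs. Read-out was CCF4-AM beta-lactamase FRET (460/530 nm emissions), with CellTiter-Glo viability in the same wells.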

Experiment [9] can be described thus: 10-beta competent E. coli microbial cell viability qHTS against the NCATS CANVASS Library (AID 1347376). Further: series mostly up to about 46 µM. The gist of the method: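 10-beta competent E. coli (0.2 OD) were exposed overnight at 37C to compounds in an 11-point series. Viability was read as ATP-dependent BacTiter-Glo luminescence after 20 min at room temperature.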
A short description of experiment [10]: DH5-alpha competent E. coli microbial cell viability qHTS against the NCATS CANVASS Library (AID 1347377). The note with it: outcome: dose series up to 46.1 µM unless noted. The gist of the method: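 DH5-alpha E. coli suspension was exposed to an 11-point compound series overnight at 37 °C. Viable cells quantified by ATP luminescence (BacTiter-Glo) after 20 min at room temperature.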

Experiment [11] can be described thus: Cytotoxicity qHTS for assessment of Hepg2 cells membrane integrity screened against the NCATS CANVASS Library (AID 1347387). The gist of the method:
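HepG2 cells (2000/well) attached overnight, then exposed 5 hr at 37C to compounds in an 11-point series (0.59 nM - 46 uM final). LDH release from damaged membranes read fluorometrically (CytoTox-ONE; 560/590 nm) after 10 min at room temperature.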

Experiment [12] in a line: qHTS assay for small molecule disruptors of mitochondrial membrane potential screened against the NCATS CANVASS Library (AID 1347389). Further: series mostly up to about 46 µM; nearly all actives have a fitted effect of over 60% in size. The gist of the method: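 HepG2 cells (2,000/well) plated overnight, then exposed to compounds in 11-point qHTS series for 1 h at 37C before 30 min Mito-MPS dye; depolarization read as fall in red aggregate (590 nm) to green monomer (535 nm) fluorescence.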

Experiment [13] is described as follows: qHTS for activators of dead-cell proteases activity screened against the NCATS CANVASS Library (AID 1347392).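 Further: luminescence from protease leaking out of membrane-damaged cells cleaving impermeant substrate; rising signal means more cytotoxicity.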 Further: potency means the concentration at half of the fitted maximal effect. In a few lines:
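HepG2 cells (2000/well) attached 18 h at 37C, then exposed 5 h to compounds (11-point qHTS). Dead-cell protease activity read as luminescence from cell-impermeant AAF-aminoluciferin substrate after 15 min at room temperature.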

Experiment [14] in a line: Vero-766 cells viability qHTS against the NCATS CANVASS Library: Counterscreen for Zika virus inhibition assay (AID 1347394). Further: nearly all actives have a fitted effect of over 60% in size. Further: potency means the concentration at half of the fitted maximal effect. The gist of the method:
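CellTiter-Glo luminescence, lower signal indicating cytotoxicity. Vero 766 cells without Zika virus, 1000 cells/well, plated overnight, then treated 72 h at 37C across an 11-point series.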

Experiment [15] in a line: Viability qHTS for inhibitors of the SERCaMP assay screened against the NCATS CANVASS Library (AID 1347400). Further: nearly all actives have a fitted effect of over 70% in size. Further: potency means the concentration at half of the fitted maximal effect. In a few lines: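 SH-SY5Y-GLuc SERCaMP MJH297-derived cells, 1000/well, plated 4 h, then exposed to compounds in an 11-point qHTS series for 48 h at 37C. Viability read as CellTiter-Glo luminescence.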
The nature of experiment [16]: SW1088 Cancer Cell Toxicity qHTS against the NCATS CANVASS Library (AID 1347350). Further: nearly all actives have a fitted effect of over 75% in size. Further: potency means the concentration at half of the fitted maximal effect. The gist of the method: as §1
The nature of experiment [17]: U-118MG Cancer Cell Toxicity qHTS against the NCATS CANVASS Library (AID 1347351). Further: potency means the concentration at half of the fitted maximal effect. In a few lines:
as §1

Experiment [18] is described as follows: UWB1.289-WTBRCA1 Cancer Cell Toxicity qHTS against the NCATS CANVASS Library (AID 1347354). Further: potency means the concentration at half of the fitted maximal effect. In a few lines:
as §2

The nature of experiment [19]: qHTS for Activators of p53 Stress Response Pathway screened against the NCATS CANVASS Library (AID 1347388). In a few lines: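 p53RE-bla HCT-116 cells (4000/well) were plated 5 h at 37C, exposed to compounds for 16 h at 37C over an 11-point concentration series, then loaded with CCF4 for 2 h at room temperature; 460/530 nm emission ratio read.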
Experiment [20] in a line: qHTS for inhibitors of Wild type Zika virus screened against the NCATS CANVASS Library (AID 1347396).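 Further: ATP luminescence of surviving cells so rescue from viral cell killing; series mostly up to about 46 µM.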 In a few lines:
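Luminescent CellTiter Glo read-out of virus-induced cytotoxicity, 72 h post-infection, in Vero 766 cells. Compounds were tested at 11 concentrations; uninfected, vehicle-treated wells defined 100% inhibition.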

Sequence of Nuclear receptor subfamily 1 group I member 3 (Homo sapiens) (Q14994 whole entry, looked up): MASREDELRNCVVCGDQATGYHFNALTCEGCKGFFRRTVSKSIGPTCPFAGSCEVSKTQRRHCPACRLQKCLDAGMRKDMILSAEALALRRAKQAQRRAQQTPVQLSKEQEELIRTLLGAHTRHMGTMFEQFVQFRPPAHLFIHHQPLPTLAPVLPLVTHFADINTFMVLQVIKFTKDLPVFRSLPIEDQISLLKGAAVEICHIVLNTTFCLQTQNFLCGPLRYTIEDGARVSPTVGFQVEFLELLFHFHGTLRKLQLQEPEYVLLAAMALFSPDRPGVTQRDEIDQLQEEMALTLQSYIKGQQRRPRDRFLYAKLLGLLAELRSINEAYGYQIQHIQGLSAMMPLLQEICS

For the compound `C[C@@H](O)[C@H]1OC(=O)C=C2[C@]3(C)[C@H]4[C@H](OC(=O)[C@@]4(C)[C@@H](O)[C@H]4O[C@H]43)[C@H]3O[C@@]231`, the Potency in experiment [1] was 2.65 µM (active); in experiment [2] it was 1.48 µM (active); in [4], 1.48 µM (active); in experiment [6], 5.24 µM (active); in experiment [14], 9.33 µM (active); in experiment [15], 7.6 µM (active). Also, the Potency entry in experiment [3], in [5], in experiment [8], in experiment [12] and in experiment [13] was “inactive” each time. In addition, the result in experiment [7], in experiment [9], in [10] and in experiment [11] was inactive.
Regarding `CC(O)/C=C/C1(O)C(C)(C)CC(O)CC1(C)O` (stereo not drawn), the Potency result in [16], in experiment [17], in [18], in experiment [2], in experiment [3] and in [4] was “inactive” in each case. The Potency entry in experiment [5], in experiment [6], in experiment [8], in experiment [19], in experiment [12] and in experiment [13] was “inactive” in each case. In addition, the Potency entry in experiment [14], in experiment [20] and in experiment [15] was “inactive” each time. The result in experiment [7], in experiment [9], in [10] and in [11] was inactive.
With `C[C@@]12CCC[C@@](C)(C(=O)O)[C@H]1CC[C@]13C[C@H]4C[C@H](O[C@@]4(C)C1)[C@H]32`, the Potency in [1] was 7.47 µM (active). Further, the Potency entry in [16], in [17], in [2], in [3], in [4] and in [5] was “inactive” each time. Further, the Potency entry in experiment [6], in experiment [8], in experiment [19], in experiment [12], in experiment [13] and in experiment [14] was “inactive” in each case. In addition, the Potency entry in [20] and in [15] was “inactive” in each case. For the same compound, the compound was classed as inactive in [7], in experiment [9], in experiment [10] and in experiment [11].
With `COc1ccc2cc(NC(=O)C3=NO[C@H]4[C@H](O)C=C[C@@H](Cl)[C@@]4(O)C3)c(=O)oc2c1OC`, the Potency entry in [1], in [16], in [17], in experiment [18], in experiment [2] and in experiment [3] was “inactive” each time. For the same compound, the Potency entry in [4], in [6], in [8], in experiment [19], in experiment [12] and in experiment [13] was “inactive” throughout. Also, the Potency result in experiment [14], in experiment [20] and in [15] was “inactive” throughout. Besides, the compound was called inactive in experiment [7], in [9], in [10] and in [11].
In the case of `CCCCCCCCCCCCCCC[C@H](O)C[C@@H](O)C[C@@H](O)C[C@@H](O)C[C@@H](O)C[C@H]1CC=CC(=O)O1`, the Potency in [1] is 2.11 µM (active); in [16] it was 1.49 µM (active); in experiment [17], 2.11 µM (active); in [18], 3.34 µM (active); in [2], 5.26 µM (active); in experiment [4] it was 6.62 µM (active). Moreover, the Potency in [5] is 26.3 µM (active); in experiment [6] it was 8.31 µM (active); in experiment [13] it was 13.2 µM (active); in experiment [14], 5.24 µM (active); in experiment [15] it was 12 µM (active). The Potency result in experiment [3] and in experiment [19] was “inactive” each time. In addition, the compound was called inactive in [7], in experiment [9] and in experiment [10].
